# Data published in the supplement of paper PMC10646978.
# ± gives the standard deviation.
# Test system: RAW-Dual (murine macrophage reporter line)
# Assay: IRF reporter (Lucia luciferase) activity fold change vs agonist alone; higher = enhanced IRF activity
# Conditions: modulator concentration 10 µM; agonist: LPS 0.1 ug/mL
# Method in brief: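 RAW-Dual murine macrophage reporter cells were seeded at 50 000 per well in 384-well plates and pre-incubated 1 hour at 37 °C with compound pin-transferred to 10 μM final. After 1 hour, a PRR agonist was added and cells incubated overnight. Supernatant NF-κB (SEAP, QUANTI-Blue, 620 nm absorbance) and IRF (Lucia luciferase, QUANTI-Luc, luminescence) signals were divided by the mean agonist-only control on the same plate to give fold change. Two replicate plates were averaged, with errors by propagation.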
row,SMILES,IRF reporter
1,O=C(c1cc(C(F)(F)F)cc(C(F)(F)F)c1)N1CCOCC1CO (stereo unspecified),1.04 ± 0.092
2,CC1CCN(c2nccnc2Oc2ccc(C(=O)N3CCN(c4ccc(F)cc4)CC3)cc2)CC1,1.26 ± 0.18
3,CC1=NN(c2ccc(Cl)cc2)C(=O)C1=Cc1c(C)nn(-c2ccc(C)cc2C)c1O,1.06 ± 0.085
4,Cc1cc(N2CCCCC2)nc2ccccc12,1.03 ± 0.098
5,COc1cccc2c1C(=O)c1c(O)c3c(c(O)c1C2=O)C[C@@](O)(C(=O)CO)C[C@@H]3O[C@H]1C[C@H](N)[C@@H](O)[C@H](C)O1.Cl,0.0179 ± 0.0063
6,COc1cc(O)c2c(=O)cc(-c3ccc(O)cc3)oc2c1,0.959 ± 0.049
7,CCOc1nc2cccc(C(=O)O)c2n1Cc1ccc(-c2ccccc2-c2nnn[nH]2)cc1 [Prestw-1258],0.914 ± 0.093
8,O=C1C=C(c2c(O)ccc3ccccc23)c2ccccc2C1=O,1.44 ± 0.18
9,CCNC(=O)CCC/C=C\C[C@@H]1[C@@H](/C=C/C(O)CCc2ccccc2)[C@@H](O)C[C@@H]1O (stereo partly specified),0.961 ± 0.061
10,Br.O=S(=O)(c1ccc(-c2csc(Nc3ccc(F)cc3)n2)cc1)N1CCOCC1,0.948 ± 0.054
11,OC(c1cc(C(F)(F)F)nc2c(C(F)(F)F)cccc12)C1CCCCN1 (stereo unspecified) [Prestw-126],2.89 ± 0.33
12,O=S(=O)(c1cccc2ccccc12)n1nnc2ccccc21,1.04 ± 0.065
13,COc1cc(/C=C/C(=O)/C=C(O)/C=C/c2ccc(O)c(OC)c2)ccc1O,0.279 ± 0.091
14,Nc1ncn(C2OC(CO)C(O)C2O)c(=O)n1 (stereo unspecified),0.728 ± 0.099
15,O=C(NC1CC2CCC1C2)c1ccccc1Cl (stereo unspecified),1.35 ± 0.12
16,CC(C)Nc1cc(-c2c[nH]c(C(=O)N[C@H](CO)c3cccc(Cl)c3)c2)c(Cl)cn1,1.46 ± 0.12
